# Rows were chosen to be rich in hits. Some 21% of all compounds tested hit in one or more screens of this group.
# Shiga toxin inh = blocks Shiga toxin action in Vero cells; inhibition, % at 38.7 µM; AID 2315; hit rate 9.2% among 290,000; Vero cells, Shiga toxin protein synthesis inhibition reporter; in the data active = inhibition mostly above about 28%, no sharp cut-off; inactive = mostly below about 43%; also: 0% is about no effect
# SARS PLpro yeast = SARS-CoV PLP inhibition in yeast | S. cerevisiae expressing SARS-CoV PLpro, growth rescue | Potency, µM (doses to about 32.9 µM), for the others: top-dose activity, positive = growth rescue, hits mostly activators | hit rate 0.19% among 330,000 | AID 485353; also: potency is read from the fitted curve at half-maximal effect; 0% is about no effect; nearly all actives have a fitted effect of over 55% in size
# Pf growth 96h = P. falciparum growth inhibition at 96 hour, primary screen for plastid delayed-death inhibitors | hit rate 6.9% among 320,000 | AID 504834 | Potency, µM (highest dose often 28.7 µM), for the others: at the highest dose activity change, negative = inhibition, usual class: inhibitors | P. falciparum luciferase reporter growth, 96 h; active = well fitted inhibition curve with a large enough effect; inconclusive = small, poorly fitted or top-dose-only effect, or another doubt; inactive = no such curve, though single readings can be large or run the other way; also: potency is read from the fitted curve at half-maximal effect; % is scaled to controls: 0 for no effect and ±100 for the full control effect
#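 Luminescence readout: decreased luciferase signal marks inhibited growth of reporter-expressing P. falciparum in infected red cells (2% hematocrit, 0.05% parasitemia final), exposed to compound two generations (96 h, 37 C, 5% CO2).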
# CHX counter = counter-screen for Shiga toxin inhibitors: cycloheximide protein synthesis inhibition | cell reporter, cycloheximide protein synthesis inhibition counterscreen | max response, % | hit rate 12% among 300,000 | AID 2314; in the data active = max response mostly above about 13%, no sharp cut-off; inactive = mostly below about 14%; also: read at 38.3 µM for the half of the compounds with a filed dose; 0% is about no effect
# Pf growth 48h = inhibits P. falciparum growth in the first generation, 48 h. P. falciparum luciferase growth in erythrocytes, 48 h. Potency, µM (top dose mostly 28.7 µM), for the others: at the top dose activity change, negative = inhibition, hits mostly inhibitors. hit rate 5.9% among 310,000; active = well fitted inhibition curve with a large enough effect; inconclusive = small, poorly fitted or top-dose-only effect, or another doubt; inactive = no such curve, though single readings can be large or run the other way; also: potency is read from the fitted curve at half-maximal effect; % is scaled to controls: 0 for no effect and ±100 for the full control effect
#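 First compound was added to culture medium, then infected red cells at 0.1% parasitemia and 2% hematocrit (final). After incubation at 37 C under 5% CO2, luciferase detection reagent was dispensed and light output recorded.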
# NS1 inh = influenza NS1 inhibition; Potency, µM (doses to about 46.1 µM), inactives show top-dose activity, positive = more growth; hit rate 0.4% among 270,000; also: potency is read from the fitted curve at half-maximal effect; actives are rising curves; nearly all actives have a fitted effect of over 50% in size
#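 Read-out: OD600 growth recovery of NS1-expressing budding yeast. Cells grown overnight at 30C in -URA glucose medium, washed, resuspended and diluted 1:100 in 2% galactose assay medium, pH 6.0. Same strain lacking NS1 served as positive control.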
# Numbers without * were called inactive; i = inactive; ? = inconclusive; · = no result shown. Unless noted, calls follow the shape of the full dose curve.
SMILES,Shiga toxin inh,SARS PLpro yeast,Pf growth 96h,CHX counter,Pf growth 48h,NS1 inh
COc1cccc2c3c(c(=O)[nH]c12)CCC(C)(C)O3,36,-8%,·,13*,10%,-14%
S=C(Nc1cccc(Br)c1)c1ccccc1,109*,-90%,?,45*,-3%,-24%
Cc1cc(-c2ccccc2C(=O)O)on1,-8,4%,9%,-1,3%,-9%
C=C1SC(Nc2c(C)cc(C)cc2C)=NC12CCCCC2,-1,-1%,?,-2,1.7µM*,-38%
Cc1ccccc1-n1ccnc1SCC(=O)NCc1ccco1,-3,-1%,-32%,2,18%,·
Cc1ccc(F)cc1NC(=O)/C=C/c1ccc(S(=O)(=O)N2CCOCC2)cc1,·,-8%,·,·,·,·
COc1cccc2cc(C(C)=O)oc12,-5,3%,?,-2,-9%,0%
CC(C)/C=C1\CC/C(=C\c2cccnc2)C1=O,124*,-12%,158%,78*,?,·
O=c1[nH]c(Cc2ccccc2)nc2ccccc12,-50,0%,11%,-4,8%,4%
CN(CCc1ccccn1)C(=O)CCC1CCCN(C(=O)c2c3c(nn2C)CCCC3)C1 (stereo not drawn),2,-1%,8.3µM*,-4,-11%,2%
S=C(Nc1ccccc1)N1CCc2ccccc21,·,1%,?,14*,29%,11%
CCOC(=O)c1cc(-c2ccc(N3CCOCC3)cc2)nn1-c1ccc(F)cc1F,-14,19%,12µM*,-1,12µM*,-20%
CN(C)N1C(N)=C(C#N)C(c2ccc3c(c2)OCO3)C2=C1CC(C)(C)CC2=O (stereo not drawn),-4,3%,?,-2,-15%,3%
CN(Cc1ccccc1)C(=O)c1[nH]cnc1C(=O)N[C@@H](Cc1ccccc1)C(=O)OC(C)(C)C,5,0%,?,0,32%,8%
COc1ccc(NC(=O)C2CC(=O)OC2c2ccccc2)cc1 (stereo not drawn),-2,-7%,9.3µM*,-1,-6%,4%
CC(=O)Nc1ccc(NC(=O)/C=C/c2cccc(C(F)(F)F)c2)cc1,10,5%,15%,7,9%,18%
CCCN(CCC)CCCNC(=O)c1nn(-c2cccc(OC)c2)c(=O)c2ccccc12,8,1%,12µM*,4,?,·
NC(=O)c1ccccc1N/C=C/C(=O)c1ccc(Cl)cc1Cl,72*,-30%,201%,33*,i,-10%
Cc1cccc(C(=O)Nc2cccc(NC(=O)c3ccccc3)c2)c1,12,4%,?,9,51%,5%
COc1cccc(C(=O)NNC2OC(CO)C(O)C2O)c1 (stereo not drawn),69*,0%,8%,31*,?,·
Cc1cccc(CSc2ncc(CO)n2C)c1,17,-26%,21%,20*,31%,-1%
Cc1ccccc1-n1c([C@@H]2C[C@H]2c2ccccc2)n[nH]c1=S,-9,0%,16%,-2,0%,3%
C/C(CC(=O)Nc1ccc([N+](=O)[O-])cc1)=N\NC(=O)c1ccccc1O,·,-3%,26%,24*,37%,-37%
CC1CCCN(C(=O)CN2C(=O)C(C)Oc3ccccc32)C1 (stereo not drawn),-9,9%,11%,-5,-4%,23%
CCCN1CC(O)=C(C#N)C1=O,20,-2%,3%,24,2%,·
SMILES,Shiga toxin inh,SARS PLpro yeast,Pf growth 96h,CHX counter,Pf growth 48h,NS1 inh
C=CCC1(C#N)C(SC)=NC2=C(C(=O)CC(C)(C)C2)C1c1ccc(Br)cc1 (stereo not drawn),-5,-96%,?,2,2.9µM*,-9%
Cc1ccc(C(=O)Nc2ccc(N3CCN(C(=O)c4ccco4)CC3)cc2)c(Cl)c1,-4,-3%,9%,3,13µM*,-2%
Cn1cnnc1SCC(=O)Nc1ccc2nc(SCc3ccccc3)sc2c1,101*,-1%,195%,90*,·,-1%
COc1cc(CNc2ccc(NC(C)=O)cc2)ccc1OCc1ccccc1C,87*,-4%,-2%,46*,30%,-5%
CN(C(=O)c1cc(S(=O)(=O)N2CCc3ccccc32)cn1C)C1CCCCC1,-3,4%,?,-1,?,-4%
CCOC(=O)C1CCCN(c2nc3ccccc3nc2NS(=O)(=O)c2ccc(C)cc2)C1 (stereo not drawn),·,-9%,-27%,·,?,·
COc1ccc(NC(=S)Nc2ncccc2C)cc1OC,76*,-1%,-2%,46*,196%,·
COc1ccc(C(=O)C[n+]2cccc3cc(OC)ccc32)cc1,-8,-2%,?,3,9.3µM*,-1%
O=c1[nH]cnc2c1N=C(c1cccc([N+](=O)[O-])c1)CC(c1ccccc1)N2 (stereo not drawn),25,-2%,-29%,6,-20%,7%
C/C=C(\C=C\[C@@H](C)C/C=C/CC/C=C/C=C\C[C@@H](OC)/C(C)=C\C=C(C)C)CC(=O)O,25,·,·,13,·,·
CN1C(=O)C(=Cc2ccc(N3CCCCCC3)o2)C(=O)N(C)C1=S,-2,-1%,·,3,-9%,-1%
O=C(Cc1cc(=O)[nH]c(=O)[nH]1)NCc1ccccc1,-9,1%,5%,-8,22%,8%
Cc1c(C#N)c(NC(=O)CCl)n(Cc2cccs2)c1C,9,-1%,3.3µM*,17,10µM*,·
O=C(O)C(Cc1c[nH]c2ccccc12)NS(=O)(=O)c1ccc(Cl)c(C(F)(F)F)c1 (stereo not drawn),5,-1%,?,-1,-17%,3%
CCN(CC)S(=O)(=O)c1ccc(OCC(=O)NCc2ccccc2)cc1,-3,0%,9.3µM*,-1,?,-17%
CCc1cc2c(=O)c(-c3nc4ccccc4n3C)coc2c(CN2CCCC(C)C2)c1O (stereo not drawn),-4,1%,?,-2,?,-1%
CN(Cc1ccc(F)cc1)C(=O)c1cccc(S(=O)(=O)N2CCN(c3ccccc3)CC2)c1,·,0%,?,·,9.3µM*,·
CCOc1cccc(C(=O)Nc2nccs2)c1,69*,-56%,13%,30*,318%,3%
O=C(c1ccco1)N1N=C(c2cccs2)CC1c1ccc(F)cc1 (stereo not drawn),6,-15%,0.83µM*,2,·,-4%
O=C(COC(=O)C1CCN(S(=O)(=O)c2ccc3c(c2)OCCO3)CC1)Nc1cccc2ccccc12,-4,12%,18%,-2,19%,?
CCNc1nc(ON=C(C)C)nc(N(C)C)n1,-7,-7%,?,-3,8.3µM*,-2%
Oc1cc2cc(CCN3CCN(c4nsc5ccccc45)CC3)c(Cl)cc2[nH]1,·,·,11µM*,·,13µM*,·
COc1ccc(NC(=O)N2CCCC(CCC(=O)N(C)CCc3ccccn3)C2)cc1 (stereo not drawn),91*,0%,-18%,30*,37%,3%
O=C(N/N=C/c1c(O)n(Cc2ccco2)c(=O)[nH]c1=O)c1ccccc1O,73*,?,11%,22*,2%,1%
O=C1c2ccccc2C(Nc2ccc3c(c2)OCCO3)N1c1ccc(Cl)cn1 (stereo not drawn),44,-5%,32%,9.9*,·,-51%
Cc1ccc(NC(=S)N2CCc3[nH]c4ccccc4c3C2)cc1,-4,0%,14%,2,4%,-4%
O=C(CSc1nnc(-c2ccncc2)n1-c1ccccc1Cl)Nc1ccc(C(=O)O)cc1,2,3%,9%,-2,10%,·
